Source: PubChem BioAssay (EPA / NIEHS)
Calls of active or inactive are those of the source. Rule for the calls: active = hit-call score of the fitted dose curve at least 0.9, where 1 is the maximum; inactive = score below 0.9.

Experiments:
[1] = CCTE_Padilla_ZF_Score.Position: CCTE's 144 Hour Post-fertilization zebrafish Assay Score for Position, Padilla Lab (AID 2284409)
Summary of the method: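 Wild-type zebrafish embryos (with chorions) exposed singly from 6–8 hpf in sealed wells of Hanks' solution at 26C, rinsed at 5 dpf. At 6 dpf, blinded assessors scored abnormal water-column position by brightfield stereomicroscopy, relative to DMSO.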

[2] = CCTE_Padilla_ZF_Score.Living: CCTE's 144 Hour Post-fertilization zebrafish Assay Score for Viability, Padilla Lab (AID 2284410);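 note: larval death at 6 dpf judged by absent heartbeat or coagulation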
Summary of the method: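 Mortality at 6 dpf, judged as absent heartbeat or coagulation by two blinded observers, after sealed static exposure beginning at 6–8 hpf at 26C. Larvae were rinsed free of chemical at 5 dpf, and activity was fitted relative to DMSO.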

[3] = CCTE_Padilla_ZF_Score.General: CCTE's 144 Hour Post-fertilization zebrafish Assay Score for General Malformation, Padilla Lab (AID 2284411)
Summary of the method: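 Malformation, death and hatching were scored at 6 dpf by two blinded observers under a stereo microscope. Embryos were dosed singly from 6-8 hpf in sealed plates of 10% Hanks' at 26C and rinsed on 5 dpf; DMSO baseline.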

[4] = CCTE_Padilla_ZF_Score.Tail: CCTE's 144 Hour Post-fertilization zebrafish Assay Score for Tail Malformation, Padilla Lab (AID 2284414)
Summary of the method: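 Tail malformations were scored at 6 dpf by two blinded assessors under a stereo microscope. Chorionated embryos had been exposed from 6-8 hpf in sealed wells of 10% Hanks' at 26 C, then rinsed free of chemical at 5 dpf.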

[5] = CCTE_Padilla_ZF_Score.Any: CCTE's 144 Hour Post-fertilization zebrafish Assay Score for Any Mortality or Malformation, Padilla Lab (AID 2284416)
Summary of the method: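 Wild-type zebrafish embryos with chorions, one per well in 10% Hanks' from 6–8 hpf, dosed in sealed plates at 26 C, 14:10 h light:dark; rinsed at 5 dpf; blinded scoring at 6 dpf for death or malformation, versus DMSO.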

[6] = test system: TTR (gene 7276); test: CCTE_GLTED_hTTR_0.125uM: CCTE's human Transthyretin (hTTR) Inhibition Assay, with 0.125uM TTR, Great Lakes Toxicology and Ecology Division (GLTED) Lab (AID 2284431);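 note: hits lower the fluorescence signal relative to DMSO baseline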
Summary of the method: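 Probe-displacement format: chemicals competing for the T4 site release ANSA from 0.125uM TTR during a 2 h incubation, measured by fluorescence at 380 excitation and 475 emission.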

Measured: AC50

FC(F)(I)C(F)(F)C(F)(F)C(F)(F)I
active: [3] 24.3 µM | [4] 80.4 µM | [5] 16.9 µM
inactive: [1] | [2]

O=S(=O)(O)C(F)(F)C(F)(F)C(F)(F)C(F)(F)C(F)(F)C(F)(F)C(F)(F)F
active: [1] 22 µM | [2] 71 µM | [3] 16.6 µM | [4] 31.2 µM | [5] 21.3 µM

N=C(N)C(F)(F)C(F)(F)C(F)(F)C(F)(F)C(F)(F)C(F)(F)C(F)(F)F
active: [2] 22.2 µM | [5] 22.2 µM
inactive: [1] | [3] | [4]

OCC(F)(F)C(F)(F)C(F)(F)C(F)F
inactive: [1] | [2] | [3] | [4] | [5]

FC(F)(F)C(F)(F)C(F)(F)C(F)(F)C(F)(F)C(F)(F)CCS
inactive: [1] | [2] | [3] | [4] | [5]

FC(F)(F)C(F)(F)C(F)(F)N(C(F)(F)C(F)(F)C(F)(F)F)C(F)(F)C(F)(F)C(F)(F)F
inactive: [1] | [2] | [3] | [4] | [5]

O=C(O)C(F)(OC(F)(F)C(F)(OC(F)(F)C(F)(F)C(F)(F)F)C(F)(F)F)C(F)(F)F (stereo not given)
inactive: [1] | [2] | [3] | [4] | [5]

CCCCCCCCC(F)(F)C(F)(F)C(F)(F)C(F)(F)C(F)(F)C(F)(F)F
inactive: [1] | [2] | [3] | [4] | [5]

O=C(O)C=C(C(F)(F)F)C(F)(F)F
inactive: [1] | [2] | [3] | [4] | [5]

Nc1ccc([N+](=O)[O-])cc1O
inactive: [3]

CC(Cc1ccc(O)c(O)c1)C(C)Cc1ccc(O)c(O)c1 (stereo not given)
active: [6] 90.9 nM

O=C(O)C(F)(F)C(F)(F)C(F)F
inactive: [1] | [2] | [3] | [4] | [5]

CCCCCCC(C)OC(=O)CCCCC(=O)OC(C)CCCCCC (stereo not given)
inactive: [3]

c1ccc(B(c2ccccc2)c2ccccc2)cc1
active: [6] 1600 nM

CCCCNc1ccccc1
inactive: [3]

CC(C)(C)C(=O)CC(=O)C(F)(F)C(F)(F)C(F)(F)F
inactive: [4]
active: [1] 29 µM | [2] 32.8 µM | [3] 26.4 µM | [5] 26.6 µM

Cc1ccc(S(=O)(=O)OCC(F)(F)C(F)(F)C(F)(F)C(F)(F)C(F)(F)C(F)F)cc1
inactive: [1] | [2] | [4]
active: [3] 8.85 µM | [5] 22.9 µM

FC(F)(F)C(F)(F)C(F)(F)C(F)(F)C(F)(F)C(F)(F)C(F)(F)I
inactive: [1] | [2] | [4]
active: [3] 11.8 µM | [5] 12.4 µM

CCO[Si](CCC(F)(F)C(F)(F)C(F)(F)C(F)(F)C(F)(F)C(F)(F)F)(OCC)OCC
inactive: [1] | [2] | [3] | [4] | [5]
